# Screening results deposited in PubChem by National Center for Advancing Translational Sciences (NCATS).
# Sampled rows, rich in hits. Any-hit rate of the full collection: about 19%.
# IL-1B inflam inh – inflammasome signaling inhibition, IL-1 beta readout. THP-1 LPS/ATP IL-1B secretion, AlphaLISA, 16 h; hits give low values. activity change, % at 57.5 µM. 360,000 compounds, 4.7% hits. AID 743279; in the data active = activity change below about -50%; inconclusive = mostly about -30% to -49%
#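 Secreted IL-1B measured by AlphaLISA bead assay after 16 h compound exposure of THP-1 cells; compounds (final up to 57.5 uM) added 1 h before LPS (250 ng/mL) and ATP (1.25 mM) stimulation; lower signal means less secretion.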
# DT40 TDP1 CPT – growth inhibition of DT40 Tdp1-/-;hTDP1 cells with camptothecin (screen for TDP1 inhibitors); chicken DT40 Tdp1-/-;hTDP1 cells + 20 nM CPT, ATP luminescence, 48 h; Potency, µM (series often up to 46.2 µM), usual class: inhibitors; 420,000 compounds, 12% hits; AID 686979; also: nearly all actives have a fitted effect of over 55% in size
#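 Chicken DT40 Tdp1-/- cells stably complemented with human TDP1 were seeded at 400 cells/well in medium containing 20 nM camptothecin, exposed to pin-transferred compounds, and grown at 37 °C for at least 48 hr. Viability was read as ATP luminescence.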
# ELG1 repair inh – ELG1-dependent DNA repair inhibition; HEK293T ELG1-luciferase reporter, luminescence, 16 h; DNA damage induced by 5-fluorouridine; Potency, µM (doses to about 46.1 µM), usual class: inhibitors; 330,000 compounds, 2.3% hits; also: nearly all actives have a fitted effect of over 55% in size
#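 Quantitative HTS, concentration-response format. 2,000 cells/well co-treated with 5-fluorouridine and compound, 16 hr in 5% CO2 at 37 °C; ONE-Glo luminescence read after 30 min.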
# Giardia killer – Giardia lamblia killing; Giardia lamblia trophozoite viability; activity change, % at 7.66 µM, hits read low; 340,000 compounds, 0.15% hits; in the data active = activity change below about -80%; inconclusive = between about -30% and that limit;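 also: parasites exposed to compound for two days anaerobically before the ATP read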
#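 Compounds were tested on trophozoites seeded at 100 cells/well and held 48 hrs at 37 deg C anaerobically. An ATP-based luminescent kit measured the remaining live cells.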
# DT40 TDP1 no CPT – qHTS for Inhibitors of human tyrosyl-DNA phosphodiesterase 1 (TDP1): qHTS in cells in absence of CPT. DT40 Tdp1-/- hTDP1 cells, no CPT, ATP luminescence, 48 h. Potency, µM (series often up to 46.2 µM), actives largely listed as inhibitors. 420,000 compounds, 15% hits. AID 686978, 2013; also: nearly all actives have a fitted effect of over 55% in size
#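 Camptothecin absent (DMSO only). Human TDP1-complemented DT40 knockout cells, 400 cells/well, 37 °C for minimum 48 hr; ATP measured via CellTiter-Glo, 30 min dark incubation, luminescence.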
# TDP1 block – inhibitors of human tyrosyl-DNA phosphodiesterase TDP1; Q9NUW8; recombinant TDP1, AlphaScreen DNA substrate cleavage; Potency, µM (top dose mostly 130 µM), usual class: inhibitors; 350,000 compounds, 0.28% hits; also: nearly all actives have a fitted effect of over 40% in size
# Target sequence (Q9NUW8 whole entry, looked up): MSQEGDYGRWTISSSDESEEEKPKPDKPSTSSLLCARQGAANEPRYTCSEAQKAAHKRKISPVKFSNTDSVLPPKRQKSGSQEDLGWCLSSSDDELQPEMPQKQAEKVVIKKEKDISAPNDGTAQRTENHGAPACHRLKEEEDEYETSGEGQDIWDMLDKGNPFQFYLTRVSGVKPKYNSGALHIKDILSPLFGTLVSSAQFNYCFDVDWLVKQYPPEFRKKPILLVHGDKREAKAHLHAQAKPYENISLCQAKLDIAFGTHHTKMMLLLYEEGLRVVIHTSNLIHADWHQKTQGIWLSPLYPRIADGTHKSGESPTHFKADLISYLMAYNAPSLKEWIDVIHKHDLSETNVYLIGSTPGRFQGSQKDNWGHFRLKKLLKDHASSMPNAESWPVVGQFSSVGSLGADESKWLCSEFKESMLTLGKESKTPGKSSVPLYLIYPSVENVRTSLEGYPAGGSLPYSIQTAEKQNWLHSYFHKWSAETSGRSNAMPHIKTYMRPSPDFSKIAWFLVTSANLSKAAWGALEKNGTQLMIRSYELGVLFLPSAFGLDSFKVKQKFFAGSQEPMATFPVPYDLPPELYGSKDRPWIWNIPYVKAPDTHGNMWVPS
#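 Tdp1 1 nM final; 15 min RT w/ cpd; substrate 15 nM, 5 min; beads 10 ug/ml, 10 min; AlphaScreen read. Neg ctrl: no enzyme.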
# A number is an active result; - = inactive; ? = inconclusive; . = no result shown; [ ] = remark or other dose. Unless noted, calls follow the shape of the dose curve; as a rule, active = well fitted curve in the direction sought with a large enough effect; inconclusive = small, poorly fitted or top-dose-only effect, or another doubt; inactive = no such curve, though single readings can be large; an effect the other way counts as inactive or inconclusive.
SMILES,IL-1B inflam inh,DT40 TDP1 CPT,ELG1 repair inh,Giardia killer,DT40 TDP1 no CPT,TDP1 block
CCOC(=O)c1c(NC(=O)OC)sc(C(=O)N(C)C)c1C,-,-,-,-,-,-
C=CC[C@H](CC(=O)N(CCO)Cc1ccccc1)C(=O)NCCOC(=O)[C@@H](CC=C)CC(=O)OC(C)(C)C,-,23.1µM,-,-,?,-
COc1ccc(-c2cn3c(n2)sc2cc(C(=O)Nc4ccc(C)cc4C)ccc23)cc1,.,-,.,.,?,-
COc1ccc(C(=O)/C=C/c2ccccc2OC)c(OC(=O)c2ccc([N+](=O)[O-])cc2)c1,-97,?,.,-,?,.
O=C(C[C@H]1C[C@H](C(=O)N2CCCCC2)[C@@]2(CCc3ccccc3)c3[nH]c4ccc(Cl)cc4c3CCN2C1=O)NCc1ccco1,-,7.3µM,-,-,8.2µM,-
COc1ccc(C2=Nc3ccc(F)cc3NC(c3cccc(C(F)(F)F)c3)=N2)cc1,.,23µM,.,.,?,-
Fc1cccc(CSc2ccc(-c3ccc4c(c3)OCO4)nn2)c1,-,-,?,-,-,-
COc1cc(OC)cc(C(=O)Nc2nnc(Cc3ccc(OC)c(OC)c3)s2)c1,-,-,-,-,-,-
Cc1cc(-c2cc(NC=O)c3ncc(-c4cccc(C(=O)NCCN(C)C)c4)n3c2)cc(C)c1O,-,?,.,.,?,.
CCCCNc1c(-c2ccc(-c3cccc(Cl)c3)cc2)nc2ccccn12,-,?,?,-,?,-
CC(C)NC(=O)N(C)C[C@H]1OCCCC[C@@H](C)Oc2ccc(NC(=O)C3CCCCC3)cc2C(=O)N([C@H](C)CO)C[C@@H]1C,-,?,.,.,12µM,.
CCN1C=CC2=C(C#N)C(N)C(C#N)(C#N)C(c3ccccc3C(F)(F)F)C2C1 (stereo unspecified),-,?,-,-,23.1µM,-
CC(C)N(C(=O)[C@H]1C[C@H](CC(=O)NCc2cccc(C(F)(F)F)c2)C(=O)N2CCc3c([nH]c4cc(CCC(=O)N(C)C)ccc34)[C@]12C)C(C)C,-66.9,?,-,-,?,-
COc1ccc(S(=O)(=O)N2CCCCC2)cc1NC(=O)Cc1cccc(C(F)(F)F)c1,-,-,-,-,-,-
COc1ccc(CNc2ncncc2-c2cccc(NS(C)(=O)=O)c2)c(OC)c1,.,-,.,.,-,.
Cc1ccc(-n2c(-c3ccccc3)nsc2=NC#N)cc1,.,13µM,.,-,?,.
COc1cc(NC(=O)CSc2nc(-c3ccco3)cc(C(F)(F)F)n2)cc(OC)c1OC,.,3.7µM,.,.,5.2µM,-
COc1ccc(-c2cc(NC=O)c3ncc(-c4cccc(C(=O)NCCN(C)C)c4)n3c2)c(OC)c1,-,3.3µM,.,.,3.7µM,.
Cc1ccc(C)c(N2CCN(C(=O)c3ccc(N4CCCC4=O)cc3)CC2)c1,-,?,?,-,16µM,.
CCOC(=O)C(Cc1ccc(O)cc1)NC(=O)CNC(=O)C(CC(C)C)NC(=O)OC(C)(C)C (stereo unspecified),-99,-,-,-,-,-
Cc1cc(C)n(-c2nc(Nc3ccccc3C)nc(-n3nc(C)cc3C)n2)n1,.,.,?,.,.,-
O=C(Nc1cccc(S(=O)(=O)NC2=NCCCCC2)c1)c1cc(-c2ccncc2)nc2ccccc12,?,?,?,-,23.1µM,-
COc1cc(NC(=O)CSc2ccc(-c3ccccn3)nn2)cc(OC)c1,-,?,-,-,?,-
C/C(=N\NC(=S)Nc1ccccc1)C1Cc2ccccc2C(=O)O1 (stereo unspecified),-,?,-,-,?,-
CCC(C)Nc1nnnc2c1sc1nc3c(cc12)COC(C)(C)C3 (stereo unspecified),?,?,23.1µM,-,?,-
SMILES,IL-1B inflam inh,DT40 TDP1 CPT,ELG1 repair inh,Giardia killer,DT40 TDP1 no CPT,TDP1 block
CCOc1cc(C#N)c(-n2nnc3c(sc4nc(C)cc(C)c43)c2=O)cc1OCC,.,.,.,.,.,-
CC(=O)Nc1ccc(-c2csc(NC(=O)C3CSC4(C)CCC(=O)N34)n2)cc1 (stereo unspecified),-,-,?,-,?,.
C[C@H]1CN([C@@H](C)CO)C(=O)c2cc(Br)cnc2O[C@H]1CN(C)C(=O)c1ccccn1,-,-,.,.,-,.
Cc1cc(/C=C2\SC(=S)N(Cc3ccco3)C2=O)c(C)n1-c1ccccc1,-,?,?,-,?,-
CC(C)C[C@@H](CN)NC(=O)c1nc[nH]c1C(=O)N[C@@H](CC(C)C)C(=O)CNC[C@H](C)NC(=O)c1nc[nH]c1C(=O)N[C@@H](C)C(=O)O,-,-,.,-,-,.
Cc1ccc(C)c(NC(=O)N2CCc3cc(S(=O)(=O)N4CCC(C)CC4)ccc32)c1,.,?,.,.,?,-
COc1ccc(-c2c3c(=O)n(C)c(=O)n(C)c3c3n2-c2ccccc2NC3c2ccc(O)cc2O)cc1 (stereo unspecified),.,16µM,.,.,16µM,-
COC(=O)c1ccc(C(=O)OC)c(NC(=O)CN2CCN(c3ccccc3)CC2)c1,-,?,?,-,-,-
Cn1cc(/C(Cc2ccccc2)=N\O)c2ccccc21,-,23µM,-,-,16µM,-
Cc1nc(N)c(Cc2ccc(Cl)cc2Cl)c(N)n1,-,11.6µM,?,-,8.2µM,-
COc1ccccc1NS(=O)(=O)c1cc2c(cc1Cl)NC(=O)CO2,.,?,.,.,?,-
CCOC(=O)N1CCC2(CC1)C(C(=O)C13CC4CC(CC(C4)C1)C3)C2(C#N)C#N (stereo unspecified),-54.2,?,?,-,?,-
CCOc1ccc(N2C(=O)C(C)CNC2=S)cc1 (stereo unspecified),-,-,.,-,-,.
COc1cccc(/C=N/Nc2snc(SC)c2C#N)c1,-,-,?,-,-,-
CC1(c2ccc3ccccc3c2)NC(=O)N(CC(=O)N2CCN(Cc3ccccc3)CC2)C1=O (stereo unspecified),?,8.2µM,-,-,4.6µM,-
Cc1ccc(-c2nn(-c3ccccc3)c3c2cnc2ccccc23)cc1C,.,-,.,.,-,-
c1cc2c(cc1Nc1nc(-c3ccc4c(c3)OCO4)cs1)OCCO2,-,?,?,-,-,-
O=C(O)C(Oc1ccc(Cl)cc1)c1ccc(Cl)cc1 (stereo unspecified),-,-,.,-,-,.
COc1ccc(S(=O)(=O)N2CCC(C(=O)NCc3ccccc3)CC2)cc1OC,-,-,-,?,-,-
CCOc1ccccc1NC(=O)C(C)Sc1cc(-c2ccccc2)nc(C)n1 (stereo unspecified),.,15µM,.,.,16µM,-
Cc1cc(C)c2cc(CN(CCO)C(=O)Nc3ccc(F)cc3)c(=O)[nH]c2c1,.,-,?,-,-,-
CCOC(=O)[C@@H]1[C@H]2COc3ccccc3[C@@H]2N2C(=O)N(c3ccc(Cl)cc3)C(=O)[C@@]12C,-,-,-,-,-,.
COc1ccc(-c2cc3nc(C)c(C)c(N4CCN(C(=O)c5ccoc5)CC4)n3n2)cc1,-,?,.,.,18µM,.
Cn1c(=O)cc(OCC(=O)NCc2ccc(F)cc2Cl)c2ccccc21,.,-,.,.,-,-
COc1ccc(NC(=S)N2CCC(C(=O)c3ccc(OC)cc3)CC2)cc1,-,?,23µM,-,16µM,-
